# Results taken from the supplement of paper PMC10981050.
# “And” between values parts separate entries of the source, which are not always exact repeats. Equal values may be shown once. Where a name gives a salt, the structure may show the parent alone.
# Columns and labels:
# Test in all cases: cell viability relative to vehicle control; higher = less cytotoxic
# Details in all cases: 10 µM
# [1] = tested on: K562
# Method in brief: (§1)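 Four leukaemia lines, as CRISPR-edited mutant clones and isogenic wild-type clones, were tested against Selleck bioactive, kinase and epigenetic probe libraries after removal of identity-inconsistent compounds. Cells were exposed to a single 10 µM dose for 48 h, and CellTiter-Glo luminescence was then read. Viability was calculated relative to the on-plate vehicle control.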
# [2] = tested on: MARIMO
# Method in brief: as §1
# [3] = tested on: MOLM14
# Method in brief: as §1
# [4] = tested on: OCI-AML2
# Method in brief: as §1
SMILES,cell viability ([1]; SRSF2 genotype: SRSF2 P95H/wt),cell viability ([1]; SRSF2 genotype: SRSF2 wt/wt) [%],cell viability ([2]; SRSF2 genotype: SRSF2 P95H/wt) [%],cell viability ([2]; SRSF2 genotype: SRSF2 wt/wt) [%],cell viability ([3]; SRSF2 genotype: SRSF2 P95H/wt) [%],cell viability ([3]; SRSF2 genotype: SRSF2 wt/wt) [%],cell viability ([4]; SRSF2 genotype: P95H/wt) [%],cell viability ([4]; SRSF2 genotype: wt/wt) [%]
OCC1OC(OC2OC(CO)C(O)C(O)C2O)C(O)C(O)C1O [D-(+)-Trehalose Anhydrous],109% and 105%,114,111,99.1,107,107,99.6,102
Nc1ncnc2c1ncn2[C@@H]1O[C@H](COP(=O)(O)O)[C@@H](O)[C@H]1O [5'-Adenylic acid],99.5% and 92.5%,90.4,84,87.2,87.1,89.3,99.6,93.9
COC(=O)C1=CO[C@@H](O)[C@@H]2C(CO)=CC[C@H]12 [Genipin],94.8% and 97.4%,95.1,71.1,85.7,78,90.4,26.4,41.1
C[C@@H]1O[C@@H]1P(=O)(O)O [fosfomycin tromethamine],108% and 107%,100,109,114,103,104,106,98.6
CC[N+](CC)(CC)CCOc1cccc(OCC[N+](CC)(CC)CC)c1OCC[N+](CC)(CC)CC [Gallamine triethiodide (Flaxedil)],96% and 97.9%,91.8,101,96.8,101,99.5,99,95.4
CN/C(=N\CCSCc1nc[nH]c1C)NC#N [Cimetidine (Tagamet)],102% and 100%,98.8,102,106,101,102,105,104
Nc1ccccc1NC(=O)c1cnccn1,91.8% and 96%,82.8,76.7,90.7,75.5,73.9,81.3,88.3
Cc1ccsc1C(=CCCN1CCC[C@@H](C(=O)O)C1)c1sccc1C [Tiagabine],100% and 93.4%,96.7,91.8,109,97,101,89,111
CO/N=C(\C(=O)N[C@@H]1C(=O)N2C(C(=O)O)=C(CSC(=O)c3ccco3)CS[C@H]12)c1csc(N)n1 [Ceftiofur hydrochloride],98.4% and 82.1%,83.7,89.1,93.9,91.5,93.5,93.4,95.4
NC(=O)c1cn(Cc2c(F)cccc2F)nn1 [Rufinamide (Banzel)],101% and 104%,106,106,108,107,107,113,103
CCOCC(O)COc1ccc(NC(=O)CC[S+](C)C)cc1 (stereo not given) [Suplatast tosylate],100%,103,97.7,109,105,105,97.7,110
O=C(CCCN1CCC(O)(c2ccc(Cl)cc2)CC1)c1ccc(F)cc1 [Haloperidol (Haldol)],87.7% and 94.9%,94.5,73.9,85.3,84.8,91,84.2,91
CC(C)=CCC/C(C)=C/CC/C(C)=C/CC/C=C(\C)CC/C=C(\C)CCC=C(C)C [Squalene],101% and 105%,99.6,111,105,101,101,110,108
COC(=O)Nc1nc2cc(C(=O)c3ccc(F)cc3)ccc2[nH]1 [Flubendazole (Flutelmium)],18.9% and 30.8%,27.6,9.3,12,8.51,43.1,6.97,11
CC(C)c1cc2c(cc1S(=O)(=O)O)[C@@]1(C)CCC[C@@](C)(C(=O)O)[C@@H]1CC2 [Ecabet sodium],95.2% and 96.4%,105,96.6,101,97,99.7,105,91.8
CC(C)C[C@H](NC(=O)CNC(=O)c1cc(Cl)ccc1Cl)B(O)O [Ixazomib (MLN2238)],2.07%,3.87,0.76,3.15,0.41,0.47,0.44,1.8
CN1CCN(S(=O)(=O)c2ccc(-c3cnc(N)c(C(=O)Nc4cccnc4)n3)cc2)CC1,72.1% and 61.7%,73.6,76.7,114,40.6,42.1,30,63.3
O=C(O)CC[C@H]1CC[C@@](c2cc(F)ccc2F)(S(=O)(=O)c2ccc(Cl)cc2)CC1,102% and 101%,97.9,91.6,92.1,98.3,99.2,102,97
COc1ccc2cc1Oc1ccc(cc1)C[C@H]1c3cc(c(OC)cc3CCN1C)Oc1c(O)c(OC)cc3c1[C@H](C2)N(C)CC3 [(+)-Fangchinoline],4.1% and 4.98%,3.92,12.2,1.33,0.71,0.57,0.52,0.71
CCN(CCO)CCCOc1ccc2c(Nc3cc(CC(=O)Nc4cccc(F)c4)[nH]n3)ncnc2c1 [Barasertib (AZD1152-HQPA)],70.7% and 93.2%,81,73.2,68.2,13.9,7.61,29.1,36.6
